Among all 320,000 compounds or so, about 9,100 (2.8%) were called active. About 3% were inconclusive and are not listed. The full list was thinned out, with actives kept by preference. Unmarked numbers belong to inactive results. Calls follow the shape of the dose curve; as a rule, active = well fitted activation curve with a large enough effect; inconclusive = small, poorly fitted or top-dose-only effect; inactive = no such curve, though single readings can be large or run the other way.
Potency is read from the fitted curve at half-maximal effect.

The assay is described as follows: qHTS Assay for Rab9 Promoter Activators. Also: nearly all actives have a fitted effect of over 60% in size. As to activation, negative = inhibition: % of control where 0% means no effect. The settings on record: Huh7 Rab9 promoter-luciferase reporter, luminescence, 24 h; series mostly up to 9.22 µM; activation, negative = inhibition: at the top concentration. Summed up: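 Rab9 promoter-driven luciferase in stably transfected Huh7 cells; 1500 cells/well rested 2 h, exposed to compound in DMSO for 24 h at 37 °C, 5% CO2. Luminescence read 10 min after adding luciferase reagent at ambient temperature.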
On to `COC(=O)c1c(NC(C)=O)sc(C(=O)Nc2ccccc2OC)c1C`, for which the “activation, negative = inhibition” value is -3.82%.
`CC1CCCN(S(=O)(=O)c2ccc(C(=O)Nc3nnc(-c4ccncc4)o3)cc2)C1` (stereo not given): the Potency was 1.41 µM (active).
Take `CCOC(=O)c1sc(NC(=O)COc2ncnc3ccccc23)c(C(=O)OCC)c1C`: the “activation, negative = inhibition” value is -4.6%.
For `Cc1ccc(NC(=O)CCC(=O)N2CCC(c3ccccc3)=N2)cc1S(=O)(=O)N1CCCCC1`, the “activation, negative = inhibition” value is -0.345%.
The same measure, in the same setting: with `CCN(CC)C(=O)c1nc[nH]c1C(=O)N(C)Cc1ccccc1` the figure was -4.32%.
For `CC1CCN(c2ccc(-c3ccc(NC(=O)c4ccco4)cc3)nn2)CC1`, the Potency is 3.55 µM (active).
Regarding `CCOC(=O)N1CCN(Cc2nc(N)nc(Nc3ccc(C)cc3)n2)CC1`, the “activation, negative = inhibition” value was 0.165%.
`Cc1nnc(SCc2nc3ccccc3nc2C)s1`: the “activation, negative = inhibition” value is -2.17%.
Consider `O=C(Nc1nnc(-c2ccccc2)o1)c1cc(-c2cccs2)nc2ccccc12`, for which the “activation, negative = inhibition” value is -1.42%.
As for `CS(=O)(=O)Nc1ccccc1C(=O)OCC(=O)NC1CC1`, the “activation, negative = inhibition” value was -1.03%.
`Fc1ccc(COc2ccc(-c3nnco3)cc2)cc1`: the Potency was 3.98 µM (active).
Turning to `O=C(NCCS(=O)(=O)NCc1ccc(F)cc1)c1ccccc1`, the “activation, negative = inhibition” value is -1.67%.
The same measure, in the same setting: the figure for `O=C(CCNC(=O)c1ccc([N+](=O)[O-])cc1)NC1CCCCC1` is -5.22%; for `COc1cccc(N2CCN(CC(=O)Nc3ccnn3C3CCCC3)CC2)c1` it is -21.1%; for `COc1ccccc1-n1nnnc1SCC(=O)NC(=O)Cc1ccccc1` it is -6.08%.
Turning to `CCOC(=O)c1ccc(NC(=O)CNC(=O)c2ccco2)cc1`, the “activation, negative = inhibition” value is -2.6%.
Consider `O=S(=O)(Nc1ccc2nc(N3CCOCC3)sc2c1)c1ccccc1`, for which the Potency is 2.82 µM (active).
On to `CCc1ccc(Nc2nnc(SCC(=O)c3ccc4c(c3)NC(=O)CO4)s2)cc1`, for which the “activation, negative = inhibition” value is -30.9%.
Still for that read-out and setting: the figure for `CC(C(=O)Nc1ccc(S(=O)(=O)N2CCCC2)cc1)N(C)Cc1ccc(F)cc1` (stereo not given) is -1.48%; for `COc1ccc(-c2nc3ccccc3c(=O)n2CCc2ccc(O)cc2)cc1` it is -5.76%.
Same read-out and setting: the figure for `CN(Cc1ccc(F)cc1)C(=O)COc1ccc2ccccc2c1` is 0.291%; for `Cc1cc(C)cc(OCC(=O)Nc2ccc(N3CCOCC3)cc2N2CCOCC2)c1` it is -3.26%; for `Cc1cc2nc(C)n(CCCNC(=O)Nc3ccccc3)c2cc1C` it is -2.07%.
Consider `CCOC(=O)c1cn[nH]c1NC(=S)Nc1ccccc1`, for which the Potency is 1.12 µM (active).
For `COc1ccc(CN2CCN(C(=O)c3cc(C4CC4)nn3-c3ccccc3)CC2)cc1F`, the “activation, negative = inhibition” value was 15.7%.
Regarding `O=C(CSc1ncnc2sccc12)N1CCN(C(=O)c2cccs2)CC1`, the “activation, negative = inhibition” value was 0.66%.
Regarding `Oc1ccccc1-c1cc(-c2ccc(Cl)cc2)n[nH]1`, the Potency is 2.51 µM (active).
Regarding `COc1ccc2oc(=O)c(C(=O)N3CCCC3)cc2c1`, the “activation, negative = inhibition” value is -2%.
Same read-out and setting: the figure for `CCN(CC(=O)Nc1ccc(OC)cc1)C(=O)CSCc1ccc(C)cc1` is -5.85%; for `COc1ccccc1OCC(=O)OCc1cc(-c2ccco2)on1` it is 1.46%.
For `CCOc1ccc(-c2nnc(-c3ccco3)o2)cc1`, the Potency was 0.355 µM (active).
As for `C/C(=N\Nc1ncc(Cl)cc1Cl)c1cccs1`, the Potency was 1.26 µM (active).
Take `CCOc1ccc(NC(=O)CN(C)C(=O)Cn2c(=O)cnc3ccccc32)cc1OCC`: the “activation, negative = inhibition” value is 3.18%.
The same measure, in the same setting: the figure for `Cc1ccccc1NC(=O)Cc1nc(COC(=O)c2cccnc2Cl)cs1` is 1.11%.
Regarding `Cc1ccc(Nc2ncnc3c2cnn3C)c(C)c1`, the “activation, negative = inhibition” value is 4.52%.
On to `COc1ccc(CCCc2nnc(SCc3nc4ccccc4c(=O)[nH]3)n2C)cc1`, for which the “activation, negative = inhibition” value is -0.291%.
The same measure, in the same setting: the figure for `Cc1c([N+](=O)[O-])c(N)nn1C` is -0.146%; for `CCOC(=O)c1c(C)[nH]c(C(=O)OCC(=O)N2CCCC2=O)c1C` it is 5.19%.
The same measure, in the same setting: the figure for `O=[N+]([O-])c1ccc2c(c1)Nc1nc3ccccc3nc1N2` is -2.05%; for `COc1ccc(NC(=O)COC(=O)c2n[nH]c3ccccc23)c(OC)c1` it is 3.04%.
Regarding `Cc1ccc(SCCC(=O)NCc2ccccn2)cc1`, the “activation, negative = inhibition” value was -27.2%.
Turning to `CC(C)CC(=O)NC(=S)NCc1ccccc1`, the “activation, negative = inhibition” value is -0.334%.
With `Cn1c(=O)c(C(=O)Nc2ncccn2)c(O)c2ccccc21`, the Potency was 3.16 µM (active).
In the case of `COC(=O)CNS(=O)(=O)c1ccc(Cc2ccc(S(=O)(=O)NCC(=O)OC)cc2)cc1`, the Potency was 1.26 µM (active).
Take `CC(=O)Nc1ccc(Nc2cc(C)nc(Nc3ccc(NC(C)=O)cc3)n2)cc1`: the “activation, negative = inhibition” value is 6.88%.
For the molecule `CN1CCN(S(=O)(=O)c2cccc(C(=O)Nc3cccc(S(N)(=O)=O)c3)c2)CC1`, the “activation, negative = inhibition” value was -8.11%.
Turning to `CCOC(=O)c1c(C)[nH]c(C2=NNC(=NC(C)COC)SC2)c1C` (stereo not given), the Potency is 1.58 µM (active).
Consider `O=C(/C=C/c1ccc(N2CCOCC2)cc1)c1ccccc1`, for which the Potency was 4.47 µM (active).
Take `CC(=NCc1ccco1)C1=C(O)c2ccccc2C1=O`: the “activation, negative = inhibition” value is 27.3%.
On the same count and under the same terms, with `Cc1ccn2cc(C(=O)NC3CCN(Cc4ccccc4)CC3)nc2c1` the figure was -8.26%; with `CCCc1nc2ccccc2c(=O)n1/N=C/c1ccc(O)c(O)c1`, -10.3%.
As for `Cn1c(COc2ccc(Cl)cc2)nc2ccccc2c1=O`, the “activation, negative = inhibition” value is 24.2%.
On the same count and under the same terms, with `O=C1C=C(c2cccc(Cl)c2O)C[C@@H](c2ccc(F)cc2)C1` the figure was -8.32%; with `Cc1nc(-c2ccc(Cl)cc2)sc1C(=O)CBr`, 5.69%.
Turning to `CCN(CC(=O)NCc1cccs1)C(=O)/C=C/c1ccc(C)cc1`, the “activation, negative = inhibition” value is 2.1%.

The values above are taken from PubChem BioAssay AID485297 (National Center for Advancing Translational Sciences (NCATS), 2010).
